Measured values reported in PubChem BioAssay AID1117292 (Broad Institute, 2014).
Potency and affinity values are given separately. Records with an inconclusive call do not appear. Activity calls are given as the source filed them.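 Rule for the calls: active = compound whose fitted half-maximal dose for signal loss lies within twice the top dose in every replicate test; inconclusive = tests disagree, or flat partial signal loss or poor fit; inactive = every test inactive, flat, rising or too weak.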

Biological target: Endoplasmic reticulum aminopeptidase 1 (Homo sapiens) (UniProt Q9NZ08)
Assay: blocking ERAP1 cleavage of leucine-AMC substrate – biochemical, fluorescence plate reader, dry powder, dose response (AID 1117292)
Conditions: purified ERAP1, Leu-AMC fluorescence, 60 min; series mostly up to 50 µM

Endoplasmic reticulum aminopeptidase 1 (Homo sapiens), sequence (Q9NZ08 whole entry, looked up): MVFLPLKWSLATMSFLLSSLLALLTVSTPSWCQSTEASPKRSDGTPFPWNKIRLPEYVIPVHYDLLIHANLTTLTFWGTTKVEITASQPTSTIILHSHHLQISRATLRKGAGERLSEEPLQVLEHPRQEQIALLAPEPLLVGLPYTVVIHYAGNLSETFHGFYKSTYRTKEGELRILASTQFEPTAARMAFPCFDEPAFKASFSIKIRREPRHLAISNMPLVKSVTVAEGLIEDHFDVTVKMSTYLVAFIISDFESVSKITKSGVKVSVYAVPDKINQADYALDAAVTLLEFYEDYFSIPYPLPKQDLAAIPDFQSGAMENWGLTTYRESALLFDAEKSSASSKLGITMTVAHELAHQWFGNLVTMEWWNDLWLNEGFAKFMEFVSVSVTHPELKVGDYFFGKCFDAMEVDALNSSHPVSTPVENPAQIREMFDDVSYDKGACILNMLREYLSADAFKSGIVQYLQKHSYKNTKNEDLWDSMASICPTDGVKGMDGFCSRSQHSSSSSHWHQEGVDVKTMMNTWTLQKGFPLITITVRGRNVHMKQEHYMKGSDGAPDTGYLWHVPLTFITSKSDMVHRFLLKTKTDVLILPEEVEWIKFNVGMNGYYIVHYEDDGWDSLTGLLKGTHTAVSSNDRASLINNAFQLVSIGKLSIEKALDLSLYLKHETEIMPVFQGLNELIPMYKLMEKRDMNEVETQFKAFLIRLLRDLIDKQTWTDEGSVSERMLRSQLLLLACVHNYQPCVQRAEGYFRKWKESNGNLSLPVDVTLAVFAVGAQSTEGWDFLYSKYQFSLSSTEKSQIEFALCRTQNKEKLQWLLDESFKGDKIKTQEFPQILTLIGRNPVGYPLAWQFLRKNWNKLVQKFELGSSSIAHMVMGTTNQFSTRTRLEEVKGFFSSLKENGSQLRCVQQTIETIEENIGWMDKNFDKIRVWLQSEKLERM

outcome, inactive:
COc1ccc(C(=O)O)cc1S(=O)(=O)Nc1cc(C(F)(F)F)ccc1N1CCCCC1, O=S(=O)(Nc1cc(C(F)(F)F)ccc1N1CCCCC1)c1ccc(F)cc1, CC(=O)N1CCN(C(=O)[C@@H]2CCN2C(=O)Nc2ccc(C)cc2)CC1, CC(=O)N1CCN(C(=O)C2(NC(=O)Nc3ccc(C(C)C)cc3)CCCC2)CC1, O=C(Nc1cc(C(F)(F)F)ccc1N1CCCCC1)c1ccc(S(=O)(=O)O)cc1, O=[N+]([O-])c1cccc(S(=O)(=O)Nc2cc(C(F)(F)F)ccc2N2CCCCC2)c1, COc1ccc(C(=O)Nc2cc(C)ccc2N2CCCCC2)cc1S(=O)(=O)O, COc1ccc(C(=O)Nc2cc(C(F)(F)F)ccc2N2CCCCC2)cc1S(=O)(=O)O, COc1ccc(C(=O)O)cc1S(=O)(=O)Nc1cc(C(F)(F)F)ccc1N1CCOCC1, Cc1ccc(NC(=O)NC2(C(=O)N3CCNCC3)CCCCC2)cc1, CC(=O)N1CCN(C(=O)C2(NC(=O)Nc3ccccc3C(F)(F)F)CCCCC2)CC1, O=S(=O)(Nc1cc(C(F)(F)F)ccc1N1CCCCC1)c1ccc(C(F)(F)F)cc1, O=S(=O)(Nc1cc(C(F)(F)F)ccc1N1CCCCC1)c1cc(Cl)cc(Cl)c1, CC(=O)N1CCN(C(=O)C2(NC(=O)Nc3ccccc3)CCCC2)CC1, COc1ccc(C(=O)Nc2cc(C(F)(F)F)ccc2N2CCCC2)cc1S(=O)(=O)O, O=S(=O)(Nc1cc(C(F)(F)F)ccc1N1CCCCC1)c1ccc(Br)cc1, CC(=O)N1CCN(C(=O)C2CCCN2C(=O)Nc2ccc(C)cc2)CC1 (configuration not stated), COc1cccc(NC(=O)NC2(C(=O)N3CCN(C(C)=O)CC3)CCCCC2)c1, COc1ccc(C(=O)Nc2cc(F)ccc2N2CCCCC2)cc1S(=O)(=O)O, O=S(=O)(Nc1cc(C(F)(F)F)ccc1N1CCCCC1)c1ccc(Cl)cc1, CC(=O)N1CCN(C(=O)C2(NC(=O)Nc3ccccc3F)CCCCC2)CC1, N#Cc1ccc(S(=O)(=O)Nc2cc(C(F)(F)F)ccc2N2CCCCC2)cc1
